# Screening results from PubChem BioAssay.
# Pol iota inh: blocks human DNA polymerase iota activity; actives 1% (n = 390,000); AID 588590; Pol iota fluorescent replication assay, 10 min; Potency, µM (top dose mostly 115 µM), hits mostly inhibitors
#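 Pol iota at 10 nM preincubated 15 min with compounds at room temperature; reaction started with fluorescent substrate, 50 nM final. Fluorescence read kinetically at 0 and 10 min; buffer-only wells as negative control.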
# WRN inhibitor: blocks human WRN helicase; Q14191; WRN helicase unwinding, fluorescent forked duplex, kinetic; Potency, µM (doses to about 114 µM), hits mostly inhibitors; actives 0.46% (n = 360,000); further: nearly all actives have a fitted effect of over 55% in size
#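 Fluorescence dequenching readout, ex 525 nm/em 598 nm, kinetic mode: forked duplex DNA (100 nM final) with adjacent fluorophore and quencher unwound by WRN (20 nM final) with 2 mM ATP. Compound preincubation 15 min, room temperature.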
# POLK inh: inhibitors of human DNA polymerase kappa; Q9UBT6; purified Pol kappa, fluorescent DNA synthesis assay, 10 min; Potency, µM (series often up to 107 µM), actives largely listed as inhibitors; actives 0.53% (n = 400,000)
#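 Kinetic fluorescence readout at 0 and 10 min followed reaction start with substrate at 50 nM final. Beforehand, enzyme (10 nM Pol kappa) stood 15 min with compound at room temperature; buffer-only wells were negative controls.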
# POLB inh: DNA polymerase beta (human) inhibition. Pol beta primer extension/strand displacement, fluorescence kinetic. Potency, µM (titrated, usually from 114 µM), usual class: inhibitors. actives 1.3% (n = 340,000)
#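 Enzyme-only controls used 10 nM Pol beta; buffer lacking enzyme served as negative control. Compound preincubated 15 min, then 50 nM substrate added; 0 and 10 min reads at room temperature.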
# Pol eta inh: blocks human DNA polymerase eta activity; Q9Y253; AID 588591; actives 1.2% (n = 390,000); Potency, µM (highest dose often 114 µM), most hits filed as inhibitors; recombinant Pol eta, fluorescent DNA replication assay
#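 Pol eta at 10 nM preincubated with compounds 15 min at room temperature; reaction started with fluorescent substrate (50 nM final) and read kinetically at 0 and 10 min.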
# FEN1 inhibitor: human FEN1 inhibition | actives 0.35% (n = 390,000) | Recombinant FEN1 flap cleavage, fluorescence, 15 min | Potency, µM (titrated, usually from 114 µM), actives largely listed as inhibitors | P39748; further: nearly all actives have a fitted effect of over 65% in size
# Target sequence (P39748 whole entry, looked up): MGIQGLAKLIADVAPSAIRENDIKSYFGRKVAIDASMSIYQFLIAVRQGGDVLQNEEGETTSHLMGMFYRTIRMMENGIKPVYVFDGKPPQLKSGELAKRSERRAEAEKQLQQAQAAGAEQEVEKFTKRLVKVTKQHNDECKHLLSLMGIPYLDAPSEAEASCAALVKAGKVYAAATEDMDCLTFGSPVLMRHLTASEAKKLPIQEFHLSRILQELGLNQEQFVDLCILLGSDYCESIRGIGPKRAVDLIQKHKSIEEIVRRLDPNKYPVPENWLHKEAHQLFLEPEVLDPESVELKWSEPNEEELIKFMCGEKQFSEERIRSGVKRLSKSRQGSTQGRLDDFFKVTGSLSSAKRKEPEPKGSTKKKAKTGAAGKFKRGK
#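 Steps: FEN1 (10 nM) dispensed; compound added by pin tool; 15 min at room temperature; substrate added to 50 nM final; reads at 0 min and 15 min; data normalized and fitted (four-parameter Hill).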
# Hits are given with their value; n = inactive; u = inconclusive; x = no result shown; ! = not active in a repeat; [ ] = dose if it differs, or a comment. In the library only some 2.4% were active in any assay of this set; here they are far more common. The call rests on the fitted dose curve; in most records, active means well fitted curve in the direction sought with a large enough effect; inconclusive means small, poorly fitted or top-dose-only effect, or another doubt; inactive means no such curve, though single readings can be large; an effect the other way counts as inactive or inconclusive.
SMILES,Pol iota inh,WRN inhibitor,POLK inh,POLB inh,Pol eta inh,FEN1 inhibitor
Cc1cc(C)c([N+](=O)[O-])cc1-c1ccc(/C=N/c2c(-c3ccco3)nc3ccccn23)o1,u,u,u,50µM,n,u
Cc1nc([N+](=O)[O-])cn1CC(=O)c1ccc2c(c1)OCCCO2,n,x,n,x,x,n
O=C(CCS(=O)(=O)c1ccc(Br)cc1)NCc1ccc(F)cc1,n,n,u,u,39.8µM,n
Cc1ccc(NC(=O)CN2C(=O)CC(c3ccco3)Sc3ccccc32)cc1Cl (configuration not stated),n,x,n,u,n,n
COc1ccc2c(c1)OC/C(=C/c1ccc(O)c(O)c1)C2=O,x,x,n,x,x,x
O=[N+]([O-])c1ccc(Nc2nc(Cl)nc(NCCO)n2)cc1,n,n,n,n,n,n
O=C(O)C1Sc2[nH]c(=O)sc2C2c3ccc(O)cc3OC(=O)C12 (configuration not stated),u,25µM,u,n,n,u
CCOC(=O)N1CCc2c(sc(NCc3cccc(F)c3)c2C(=O)Nc2ccc(OCC)cc2)C1,n,x,n,n,n,n
CSc1nc(=O)[nH]nc1Sc1ccccc1,x,n[11.6 µM],x,x,45µM,x
O=C(C[C@H]1C=C[C@@H](NS(=O)(=O)c2ccccc2)[C@@H](CO)O1)NCc1ccc(Cl)c(Cl)c1,x,n,x,x,x,x
CC1(N2CCOCC2)CC2(O)C(=[N+]1[O-])CCc1c2no[n+]1[O-] (configuration not stated),u,u,u,n,17.8µM,u
COc1ccc(CNC(=O)/C=C/[C@H]2O[C@@H](n3cc(C)c(=O)[nH]c3=O)C[C@@H]2O)cc1,x,n,x,x,x,x
O=C(NCc1ccccc1)c1ccc(CS(=O)(=O)Cc2ccccc2F)o1,n,n,n,n,n,n
CCOC(=O)C(C)C(C)=O (configuration not stated),n,16µM,u,x,u,n
Cc1cccc(-c2noc(-c3ccccc3NC(=O)C3CC(=O)N(c4ccccc4C)C3)n2)c1 (configuration not stated),u,x,n,n,n,n
CC(=O)Nc1sc(C)c(C)c1C(=O)OCC(=O)Nc1ccccc1C(F)(F)F,x,n,x,x,n,x
Cc1sc2ccccc2[n+]1C,n,x,n,x,x,n
O=C(Cn1c(=O)n(-c2ccc(F)cc2)c(=O)c2sc3ccccc3c21)N1CCCC1,n,x,n,n,n,n
O=C(CSc1ccccc1Cl)NC1CCCc2ccccc21 (configuration not stated),n,n,n,12.6µM,n,n
COc1ccc(C(=O)Nc2cccc(NC(=O)c3ccc(OC)c(OC)c3)n2)cc1OC,u,n,n,22µM,n,n
CC(C)(C)C(=O)NCCc1nc2ccccc2n1CCCCOc1ccccc1,u,x,n,n,n,n
Cc1ccc(OCC(=O)Nc2nnc(SCc3cc(=O)n4cc(C)ccc4n3)s2)cc1,n,x,n,n,n,n
CCC(C(=O)NCCC(C)C)N(C(=O)Cn1nnc(-c2ccc(C)cc2)n1)c1cccc(O)c1 (configuration not stated),n,x,n,n,n,n
CCc1nnc(NC(=O)c2c(-c3ccccc3)noc2C)s1,n,n,n,n,n,n
CCOC(=O)c1c(N)n(-c2ccc(CC)cc2)c2nc3ccccc3nc12,n,x,n,n,n,n
SMILES,Pol iota inh,WRN inhibitor,POLK inh,POLB inh,Pol eta inh,FEN1 inhibitor
Cc1noc(Cn2c(=O)c3ccccc3n(CC(=O)Nc3ccc(Cl)cc3)c2=O)n1,n,x,n,n,n,n
CCOC(=O)C(C(C)=O)C(c1ccc(OC)cc1)C(C(C)=O)C(=O)OCC (configuration not stated),n,n,n,n,n,n
CN(Cc1ccco1)C(=O)CSc1nn2c(=O)c(C(C)(C)C)nnc2s1,u,n[11.6 µM],n,x,79µM,n
O=C(O)C1=CC(=C(c2ccc(O)c(C(=O)O)c2)c2ccc(O)c(C(=O)O)c2)C=CC1=O,0.0501µM!,x,0.631µM!,0.0224µM,0.126µM,0.794µM
CCOc1cc(/C=C2\C(=O)N(CCc3ccc(OC)c(OC)c3)C(C)=C2C(=O)OC)ccc1O,n,79µM,n,n,n,n
CN(C)CCCN(C(=O)c1ccc([N+](=O)[O-])s1)c1nc2cc3c(cc2s1)OCCO3,n,n,n,u,n,n
CCOc1cc(/C=N/N=C(N)N)ccc1OCc1ccc(Cl)cc1,n,n,n,79µM,n,n
CCCCNS(=O)(=O)c1ccc2nc(-c3cccnc3)cc(C(=O)NCCCOCC)c2c1,n,x,n,44.7µM,n,n
Cc1ccc(C(=O)Nc2ccc(C(=O)N/N=C/c3cccnc3)cc2)cc1,79µM,n[11.6 µM],n,u,n,n
Cc1ccc(NC(=O)Cn2c(=O)n(CCC(=O)NCc3ccc4c(c3)OCO4)c(=O)c3sccc32)c(C)c1,n,x,n,u,n,n
CCc1ccc(N2C(=O)CC(N(CC3CCCO3)C(=O)/C=C/C(=O)O)C2=O)cc1 (configuration not stated),n,n,n,44.7µM,u,n
CCOc1ccccc1NC(=O)Cn1cnc2sc(C)c(S(=O)(=O)N3CCC(C)CC3)c2c1=O,n,x,n,n,n,n
CCOC(=O)c1c(C)sc(-c2c(-c3cccc(Cl)c3)[nH]c3c2c(=O)n(C)c(=O)n3C)c1O,79µM,x,n,n,x,n
Oc1nc(Nc2ccc(Cl)cc2Cl)sc1/C=C1\C=Nc2ccccc21,u,u,n,u,14.1µM,u
O=C(O)C1(C(=O)O)CCC1.[NH2-].[NH2-].[Pt+2],x,x,8.9µM,x,x,x
CCc1ccc(/C=C2/SC(=S)N(CCCC(=O)Nc3ccccc3C(=O)O)C2=O)cc1,n,u,n,n,79.4µM,n
COc1ccc(CN2[C@@H](CC(=O)O)c3ccc(/C=C/C(=O)O)cc3S2(=O)=O)cc1,50.1µM,x,35.5µM,x,x,n
Cn1c(CCNC(=O)C(C)(C)C)nc2ccccc21,n,n,n,n,25.1µM,n
CCCCCC#CCC#CCC#CCC#CCCCC(=O)O,x,x,10µM!,1.1µM,x,x
COc1cc(/C=C2/SC(=Nc3ccc(O)cc3)NC2=O)cc(OC)c1O,u,n,n,n,n,n
O=c1c2ccccc2sn1-c1ccccc1,u,50µM,n,n,n,u
CC1CCC(NC(=O)c2ccc3c(c2)N(Cc2ccccc2F)C(=O)c2ccccc2S3=O)CC1 (configuration not stated),n,x,n,n,n,n
CC(C)C[C@@H]1CC2=C(C(=O)OC(C)(C)O2)[C@H](CCc2ccccc2)O1,x,n,x,x,x,x
COc1ccc2cc(C(=O)NCc3ccco3)c(=Nc3ccc(C(=O)O)cc3)oc2c1,n,n,n,n,89µM,u
COC(=O)N/N=C/c1ccc([N+](=O)[O-])o1,56.2µM,n,n,u,n,n
